Bioassay records deposited in PubChem by National Center for Advancing Translational Sciences (NCATS).
The list is not random: actives were taken first. Their share in the collection is about 21%.
Pf growth 96h: P. falciparum growth inhibition at 96 hours. P. falciparum luciferase reporter growth, 96 h. Potency, µM (series often up to 28.7 µM), inactives show top-dose activity change, negative = inhibition, hits mostly inhibitors. 320,000 tested, 6.9% active; note: potency is the fitted concentration of half-maximal effect; % is set by controls: 0 for no effect and ±100 for the full control effect
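96 h incubation, 37 C, 5% CO2, of luciferase-reporter P. falciparum-infected RBCs (2% hematocrit, 0.05% parasitemia final) with test compounds; endpoint luminescence.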
Pf growth 48h: P. falciparum growth inhibition at 48 hours (one generation) | 310,000 tested, 5.9% active | Potency, µM (highest dose often 28.7 µM), without a hit: at the highest dose activity change, negative = inhibition, hits mostly inhibitors | P. falciparum luciferase growth in erythrocytes, 48 h | AID 504832; note: potency is the fitted concentration of half-maximal effect; % is set by controls: 0 for no effect and ±100 for the full control effect
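Erythrocytes infected with P. falciparum carrying an integrated firefly luciferase reporter (2% hematocrit, 0.1% parasitemia final) were exposed to compounds in RPMI 1640 with 0.5% Albumax at 37 C, 5% CO2. Growth inhibition was scored as reduced luminescence.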
Shiga inhibitor: Shiga toxin inhibition | Vero cells, Shiga toxin protein synthesis inhibition reporter | inhibition, % at 38.7 µM | 290,000 tested, 9.2% active | AID 2315; in the data active = inhibition mostly above about 28%, no sharp cut-off; inactive = mostly below about 43%; note: 0% is about no effect
Cycloheximide cs: counter-screen for Shiga toxin inhibitors: cycloheximide protein synthesis inhibition. cell reporter, cycloheximide protein synthesis inhibition counterscreen. max response, %. 300,000 tested, 12% active. AID 2314; in the data active = max response mostly above about 13%, no sharp cut-off; inactive = mostly below about 14%; note: read at 38.3 µM for the half of the compounds with a filed dose; 0% is about no effect
* = called active by the depositor; ? = inconclusive; nt = no result given; [ ] = another dose, or the depositor's remark. Unless noted, calls come from the whole dose curve; as a rule, active = well fitted inhibition curve with a large enough effect; inconclusive = small, poorly fitted or top-dose-only effect, or another doubt; inactive = no such curve, though single readings can be large or run the other way.

SMILES	Pf growth 96h	Pf growth 48h	Shiga inhibitor	Cycloheximide cs
COc1ccc(C2c3ccc4ccccc4c3Oc3ncn(CCCO)c(=N)c32)cc1 (stereo not given)	?	5.2µM*	1	-2
C=CCN=Cc1sc2ccc(OCC)cc2c1O	78%	120%	153*	51*
COc1ccc(C2c3ccc4ccccc4c3Oc3ncn(CCO)c(=N)c32)cc1 (stereo not given)	0%	?	-8	-1
NC(=S)N/N=C/c1ccc2c(c1)OCCO2	-7%	113%	32	28*
CCOc1ccccc1NC(=O)CSc1nnc2c(CC)c(C)nc(N)n12	nt	-3%	7	-2
CC1CCN(CCCn2c(=S)[nH]c3ccccc3c2=O)CC1	94%	-3%	-13	8
Nc1nc(N)c(N=Nc2ccc(Cl)cc2)c(=O)[nH]1	3%	-8%	23	13
O=c1c2ccccc2[nH]c(=S)n1CCCN1CCN(C2CCCCC2)CC1	nt	13µM*	-7	-1
CN(/N=C/c1ccc(Cl)cc1Cl)c1ncc(Cl)cc1C(F)(F)F	-8%	?	-11	1
Cc1ccc(CS(=O)Cc2ccc(C(=O)NCc3ccc4c(c3)OCO4)o2)cc1 (stereo not given)	13µM*	12%	-5	14
CCN(CC)c1ccc(S(=O)(=O)N2CCCCC2)cc1NC(=O)C1CSC2(C)CCC(=O)N12 (stereo not given)	?	12µM*	nt	nt
O=C(NCCc1ccccc1)c1ccc2c(c1)OCCCO2	-38%	-40%	-32	-17
Nc1ncnc(SCc2c(F)cccc2Cl)n1	33%	-11%	22	-1
CCN1CCN(C(=O)c2ccc3c(=O)n(CCc4ccccc4)c(=O)[nH]c3c2)CC1	-33%	27%	59*	20*
O=[N+]([O-])c1cccnc1SCc1c(F)cccc1Cl	?	13µM*	-6	1
O=C(NCc1ccc2c(c1)OCO2)c1ccc(CS(=O)Cc2ccc(Cl)cc2)o1 (stereo not given)	?	10%	-4	8
COc1ccc(-c2[nH]ncc2CNC(C)Cc2ccsc2)c(F)c1 (stereo not given)	4.7µM*	-21%	-12	1
CC(C)c1cc(C(=O)NNC(=S)NC2CCCCC2)cs1	102%	120%	51*	32*
C/C(=N\NC(N)=O)C1CC(Cc2ccccc2)C(=O)O1 (stereo not given)	-20%	-3%	-9	-2
CCOC(=O)N1CCN(C(=O)CSc2ccccc2)CC1	19%	nt	21	2
COc1ccc(C(=O)CC(Nc2ccc([N+](=O)[O-])cc2)c2ccc(Cl)cc2)cc1 (stereo not given)	9.3µM*	3.3µM*	14	10*
CCOc1cc2[nH]c(=S)n(Cc3ccc(C(=O)O)cc3)c(=O)c2cc1OCC	9.3µM*	26%	-5	-2
O=C(NCCc1cccc(Cl)c1)c1ccc2c(c1)OCO2	3%	-31%	56*	32*
COc1cccc(C(=O)NCc2ccc3[nH]c(C)cc3c2)c1	0%	?	10	4
CC12CCC(=O)N1C(C(=O)Nc1ccccc1N1CCCCC1)CS2 (stereo not given)	?	10µM*	nt	nt
SMILES	Pf growth 96h	Pf growth 48h	Shiga inhibitor	Cycloheximide cs
CCOCCCNC(=O)c1ccc2c(c1)OCO2	nt	91%	58*	23*
NC(=O)c1nsc(C(=O)N(Cc2ccccc2Cl)C(C(=O)NCC2CCCO2)c2ccc(O)cc2)c1N (stereo not given)	1%	?	-6	-4
N=c1c2c(ncn1CCCO)Oc1c(ccc3ccccc13)C2c1ccccc1 (stereo not given)	?	?	-9	7
Cc1c2ccccc2c(C)c2c1ccc1ccccc12	0.66µM*	0.93µM*	nt	nt
Cc1ccc(-c2cc(-c3ccc(C)cc3)[n+](-c3ccccc3)c(-c3ccc(C)cc3)c2)cc1	0.29µM*	0.29µM*	nt	nt
CC12CCC(=O)N1C(C(=O)Nc1ccccc1N1CCOCC1)CS2 (stereo not given)	-2%	0%	-4	-2
O=C(Cn1nc2sc3ccccc3n2c(=O)c1=O)c1ccc(Cl)cc1	33%	21%	9	2
COc1ccc(C2c3ccc4ccccc4c3Oc3ncn(CCO)c(=N)c32)cc1OC (stereo not given)	?	10µM*	-9	-3
COc1ccccc1NC(=O)CSc1nc(O)cc(=O)n1-c1ccccc1OC	nt	3.3µM*	-15	0
CCOc1ccc(S(=O)(=O)N2CCOCC2)cc1NC(=O)C1CSC2(C)CCC(=O)N12 (stereo not given)	-5%	-7%	nt	nt
Cc1ccc(-c2csc(NC(=O)C3=NN(c4ccccc4)C(=O)CC3)n2)cc1	?	?	26	4
O=C(CN1CCNCC1)NC1CCCCC1	5%	6%	nt	nt
CSc1nc(N)c(N=Nc2ccc([As](=O)(O)O)cc2)c(=O)[nH]1	?	2.6µM*	-14	-1
CSCCC(NS(=O)(=O)c1ccccc1F)C(=O)NC(C)c1ccccc1 (stereo not given)	-4%	-6%	-7	-2
CC12CCC(C(=O)Nc3nc4ccccc4s3)(OC1=O)C2(C)C (stereo not given)	0%	57%	85*	29*
O=C(CC1S/C(=N/N=C/c2c[nH]c3ccc(OCc4ccccc4)cc23)NC1=O)Nc1ccccc1 (stereo not given)	12µM*	18%	-8	-5
CNc1oc(-c2ccccc2F)nc1S(=O)(=O)c1ccc(C)cc1	?	0%	-8	5
CC(=O)Nc1cccc(C(=O)Nc2ccc(S(=O)(=O)NC3=NCCCCC3)cc2)c1	-22%	?	nt	nt
Clc1ccc(CN2C3=NCCCN3c3ccccc32)cc1Cl	-8%	?	-4	-6
COc1ccc(-c2[nH]ncc2CN2CCN(Cc3cccs3)CC2)c(F)c1	1%	2%	13	2
COc1ccc(C(=O)CC(=O)C(=O)Nc2ccc(OC)c(Cl)c2)cc1	-12%	nt	22	17*
Cn1ncc(Br)c1C(=O)NC1CCCCCCC1	?	2%	4	3
O=C(C1CC(c2ccccc2O)=NO1)N1CCCC1 (stereo not given)	24%	56%	78*	38*
COC1=Cc2c(ccc3ccc(=O)oc23)OC1(C)C	nt	7.4µM*	-14	8
O=[N+]([O-])c1ccc(SCc2c(F)cccc2Cl)nc1	38%	70%	20	19*
SMILES	Pf growth 96h	Pf growth 48h	Shiga inhibitor	Cycloheximide cs
O=C(Nc1nc(-c2ccccc2)nc2ccccc12)c1ccc(F)cc1	64%	4%	-8	-2
CO/N=C/CC(=O)c1cnc(-c2ccccc2)s1	31%	3%	40	19*
Cc1ccc(CNC(=O)Nc2ccc(Cl)cc2)cc1	3%	55%	20	17*
CCOC(=O)N1CCN(C(=O)C2CC(c3ccccc3OC)=NO2)CC1 (stereo not given)	-7%	nt	-6	9
CCCCc1cc(=O)oc2cc(OCC(=O)NCCN3CCOCC3)ccc12	-13%	-9%	-2	-2
CN(C)c1cccc(C(=O)NCc2ccc3c(c2)OCO3)c1	?	?	57*	33*
CCCCCC(=O)Nc1ccc(Cc2ccncc2)cc1	12µM*	-19%	23	11
COc1ccc(-n2c(SCC(=O)Nc3cccc4ccccc34)nc(O)cc2=O)cc1	0.29µM*	2.1µM*	17	-2
CC1CCCC(NC(=O)C2CCN(S(=O)(=O)c3cnc[nH]3)CC2)C1C (stereo not given)	-25%	8%	-5	-4
COc1ccc(NC(=O)C(=O)NCCCO)cc1Cl	-10%	67%	62*	24*
